Assay in all cases: DAPPL (digital affinity profiling via proximity ligation, sequencing); 10 mM Tris-HCl pH 7.5, 50 mM NaCl, 1 mM DTT, 4% glycerol, room temperature, 30 min; GST-TFs on glutathione beads, 16-mer random dsDNA library, 0.1% formaldehyde crosslink after washing; high values mean tight binding
The target of assay [1] is T1, FLI1 (Homo sapiens, UniProt Q01543 1-452).
T1 sequence: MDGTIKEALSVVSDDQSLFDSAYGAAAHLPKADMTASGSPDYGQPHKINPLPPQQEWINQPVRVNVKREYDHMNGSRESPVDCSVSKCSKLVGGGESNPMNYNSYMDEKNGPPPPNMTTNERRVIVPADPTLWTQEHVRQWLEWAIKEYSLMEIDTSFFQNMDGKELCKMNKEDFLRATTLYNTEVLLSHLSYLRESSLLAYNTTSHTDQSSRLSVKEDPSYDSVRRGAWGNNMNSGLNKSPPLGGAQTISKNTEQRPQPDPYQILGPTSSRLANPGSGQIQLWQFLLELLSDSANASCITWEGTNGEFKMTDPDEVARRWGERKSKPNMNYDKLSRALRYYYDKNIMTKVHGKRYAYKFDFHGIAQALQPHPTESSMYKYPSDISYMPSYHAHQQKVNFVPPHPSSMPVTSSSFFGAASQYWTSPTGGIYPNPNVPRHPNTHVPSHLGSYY
Conditions: protein: recombinant; tags: N-terminal GST; dsDNA, one strand shown. Summed up: (§1)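 The binding signal reported is, for every hexamer, its read frequency for a factor over its read frequency for the tag-only sample. Reads came from pools of yeast-expressed, GST-fused human transcription factors on glutathione beads, barcoded with DNA and mixed with that sample, which were incubated with 200 nmole of a random double-stranded 16-mer DNA library in Tris/NaCl/DTT/glycerol buffer at room temperature for 30 min. After washing, the pools were crosslinked with 0.1% formaldehyde, proximity-ligated with BsaI/T4 ligase for 1 h at 37 °C, PCR-amplified and sequenced on an Illumina NextSeq500.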

The target of assay [2] is T2, ELK1 (Homo sapiens, UniProt P19419 1-428).
T2 sequence: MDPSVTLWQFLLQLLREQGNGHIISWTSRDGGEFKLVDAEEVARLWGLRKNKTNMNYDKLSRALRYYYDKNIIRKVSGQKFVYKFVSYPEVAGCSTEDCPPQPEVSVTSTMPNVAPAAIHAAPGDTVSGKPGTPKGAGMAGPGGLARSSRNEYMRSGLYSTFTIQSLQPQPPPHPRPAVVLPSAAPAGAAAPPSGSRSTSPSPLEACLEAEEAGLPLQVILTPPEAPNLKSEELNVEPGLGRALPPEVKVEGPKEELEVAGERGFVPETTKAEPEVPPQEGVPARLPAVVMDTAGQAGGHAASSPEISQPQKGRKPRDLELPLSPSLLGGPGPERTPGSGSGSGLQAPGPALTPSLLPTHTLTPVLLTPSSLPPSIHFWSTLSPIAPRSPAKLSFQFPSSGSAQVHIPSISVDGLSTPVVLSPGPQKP
Conditions: protein: recombinant; tags: N-terminal GST; dsDNA, one strand shown. Summed up: as §1

The target of assay [3] is T3, GABPA (Homo sapiens, UniProt Q06546 1-454).
T3 sequence: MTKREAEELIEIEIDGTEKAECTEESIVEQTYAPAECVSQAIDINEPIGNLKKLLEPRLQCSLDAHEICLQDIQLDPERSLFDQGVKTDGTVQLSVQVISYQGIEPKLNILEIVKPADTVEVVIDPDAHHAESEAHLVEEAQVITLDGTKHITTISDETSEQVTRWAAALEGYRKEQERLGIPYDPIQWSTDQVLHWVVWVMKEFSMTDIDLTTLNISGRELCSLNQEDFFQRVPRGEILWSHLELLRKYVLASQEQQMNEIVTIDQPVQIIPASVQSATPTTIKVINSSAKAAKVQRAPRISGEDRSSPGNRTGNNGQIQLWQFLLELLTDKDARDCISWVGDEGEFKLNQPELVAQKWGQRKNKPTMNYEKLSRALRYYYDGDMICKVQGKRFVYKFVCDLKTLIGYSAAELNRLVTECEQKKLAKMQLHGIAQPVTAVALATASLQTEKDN
The note with it: protein: recombinant; tags: N-terminal GST; dsDNA, one strand shown. The essentials: as §1

Assay [4] concerns the target T4, ERG (Homo sapiens, UniProt P11308 1-479).
T4 sequence: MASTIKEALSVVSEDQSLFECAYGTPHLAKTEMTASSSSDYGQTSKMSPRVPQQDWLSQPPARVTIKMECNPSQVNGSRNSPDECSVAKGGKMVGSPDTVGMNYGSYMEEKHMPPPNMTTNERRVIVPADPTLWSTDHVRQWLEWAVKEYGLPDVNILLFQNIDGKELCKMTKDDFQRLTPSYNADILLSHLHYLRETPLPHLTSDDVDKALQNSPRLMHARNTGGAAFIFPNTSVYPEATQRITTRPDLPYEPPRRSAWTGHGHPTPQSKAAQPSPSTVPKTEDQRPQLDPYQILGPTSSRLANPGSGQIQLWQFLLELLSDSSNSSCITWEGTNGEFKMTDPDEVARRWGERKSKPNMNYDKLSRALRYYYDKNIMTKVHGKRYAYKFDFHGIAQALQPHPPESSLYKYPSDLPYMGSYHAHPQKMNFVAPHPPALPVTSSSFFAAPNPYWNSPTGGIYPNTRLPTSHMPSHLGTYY
Conditions: protein: recombinant; tags: N-terminal GST; dsDNA, one strand shown. Summed up: as §1

For assay [5], the target named is ELF1 (Homo sapiens, UniProt P32519 1-619). The note with it: protein: recombinant; tags: N-terminal GST; dsDNA, one strand shown. The essentials:
as §1

For assay [6], the target named is T5, EHF (Homo sapiens, UniProt Q9NZC4 1-300).
T5 sequence: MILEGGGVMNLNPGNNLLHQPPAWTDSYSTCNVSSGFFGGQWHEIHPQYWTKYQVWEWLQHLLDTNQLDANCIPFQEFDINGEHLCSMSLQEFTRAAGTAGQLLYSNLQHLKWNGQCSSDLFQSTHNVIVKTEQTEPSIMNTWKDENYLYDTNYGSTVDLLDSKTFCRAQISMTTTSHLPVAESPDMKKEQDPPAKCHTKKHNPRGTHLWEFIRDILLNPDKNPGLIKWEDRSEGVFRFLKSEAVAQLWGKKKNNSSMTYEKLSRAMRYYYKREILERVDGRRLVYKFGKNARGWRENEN
Conditions: protein: recombinant; tags: N-terminal GST; dsDNA, one strand shown. The essentials: as §1

Assay [7] concerns the target SPI1 (Homo sapiens, UniProt P17947 1-270). The note with it: protein: recombinant; tags: N-terminal GST; dsDNA, one strand shown. Summed up: as §1
The target of assay [8] is SPIB (Homo sapiens, UniProt Q01892 1-262). Conditions: protein: recombinant; tags: N-terminal GST; dsDNA, one strand shown. The essentials:
as §1

Assay [9] concerns the target T6, FEV (Homo sapiens, UniProt Q99581 1-238).
T6 sequence: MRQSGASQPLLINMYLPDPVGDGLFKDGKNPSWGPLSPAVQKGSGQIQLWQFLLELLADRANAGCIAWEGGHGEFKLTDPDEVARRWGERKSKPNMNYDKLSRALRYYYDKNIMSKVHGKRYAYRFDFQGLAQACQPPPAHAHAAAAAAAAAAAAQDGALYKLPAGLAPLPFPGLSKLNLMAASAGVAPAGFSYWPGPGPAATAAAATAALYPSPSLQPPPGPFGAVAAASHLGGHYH
The note with it: protein: recombinant; tags: N-terminal GST; dsDNA, one strand shown. The essentials: as §1

The target of assay [10] is ETV5 (Homo sapiens, UniProt P41161 1-510). The note with it: protein: recombinant; tags: N-terminal GST; dsDNA, one strand shown. Summed up:
as §1

In assay [11] the target is HSF1 (Homo sapiens, UniProt Q00613 1-529). The note with it: protein: recombinant; tags: N-terminal GST; chain copies: 3; dsDNA, one strand shown. Summed up: as §1
Chain of HSF1 (Q00613 whole entry): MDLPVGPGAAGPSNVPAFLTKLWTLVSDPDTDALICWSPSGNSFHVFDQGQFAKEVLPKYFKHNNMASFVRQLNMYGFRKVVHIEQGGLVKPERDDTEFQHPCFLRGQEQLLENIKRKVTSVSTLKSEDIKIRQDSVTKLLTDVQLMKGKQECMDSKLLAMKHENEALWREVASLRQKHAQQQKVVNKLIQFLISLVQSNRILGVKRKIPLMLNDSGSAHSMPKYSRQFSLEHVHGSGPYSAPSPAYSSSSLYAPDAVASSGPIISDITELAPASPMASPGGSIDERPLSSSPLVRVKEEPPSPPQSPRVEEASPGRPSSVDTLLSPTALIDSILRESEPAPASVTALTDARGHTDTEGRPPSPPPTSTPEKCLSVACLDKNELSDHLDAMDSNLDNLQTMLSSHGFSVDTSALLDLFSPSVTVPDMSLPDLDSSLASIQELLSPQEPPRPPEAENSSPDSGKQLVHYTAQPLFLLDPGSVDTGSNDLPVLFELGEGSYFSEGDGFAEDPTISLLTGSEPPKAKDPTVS
The target of assay [12] is T7, SPIC (Homo sapiens, UniProt Q8N5J4 1-248).
T7 sequence: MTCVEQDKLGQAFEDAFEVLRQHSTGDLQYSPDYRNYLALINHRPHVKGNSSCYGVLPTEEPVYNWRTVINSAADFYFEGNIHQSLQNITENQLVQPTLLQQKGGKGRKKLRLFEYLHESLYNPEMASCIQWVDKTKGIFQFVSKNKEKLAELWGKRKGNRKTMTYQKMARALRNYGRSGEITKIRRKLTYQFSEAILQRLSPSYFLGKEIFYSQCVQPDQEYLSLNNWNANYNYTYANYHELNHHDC
The note with it: protein: recombinant; tags: N-terminal GST; dsDNA, one strand shown. Summed up: as §1

The target in assay [13] is ELF4 (Homo sapiens, UniProt Q99607 1-663). Conditions: protein: recombinant; tags: N-terminal GST; dsDNA, one strand shown. Summed up:
as §1

The target in assay [14] is T8, ELK4 (Homo sapiens, UniProt P28324-2 1-405).
T8 sequence: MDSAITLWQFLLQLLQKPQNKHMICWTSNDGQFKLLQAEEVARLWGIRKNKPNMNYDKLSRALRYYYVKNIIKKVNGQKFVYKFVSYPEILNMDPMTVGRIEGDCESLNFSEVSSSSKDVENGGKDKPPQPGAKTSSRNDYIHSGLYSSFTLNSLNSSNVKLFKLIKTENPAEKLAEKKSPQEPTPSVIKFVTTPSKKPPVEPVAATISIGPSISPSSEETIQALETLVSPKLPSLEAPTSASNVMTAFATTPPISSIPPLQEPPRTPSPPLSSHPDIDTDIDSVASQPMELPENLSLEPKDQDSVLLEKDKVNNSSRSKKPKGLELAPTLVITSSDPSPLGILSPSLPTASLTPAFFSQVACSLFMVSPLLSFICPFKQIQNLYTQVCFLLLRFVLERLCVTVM
Conditions: protein: recombinant; tags: N-terminal GST; dsDNA, one strand shown. The essentials: as §1

Assay [15] has as its target T9, ETV2 (Homo sapiens, UniProt O00321 1-342).
T9 sequence: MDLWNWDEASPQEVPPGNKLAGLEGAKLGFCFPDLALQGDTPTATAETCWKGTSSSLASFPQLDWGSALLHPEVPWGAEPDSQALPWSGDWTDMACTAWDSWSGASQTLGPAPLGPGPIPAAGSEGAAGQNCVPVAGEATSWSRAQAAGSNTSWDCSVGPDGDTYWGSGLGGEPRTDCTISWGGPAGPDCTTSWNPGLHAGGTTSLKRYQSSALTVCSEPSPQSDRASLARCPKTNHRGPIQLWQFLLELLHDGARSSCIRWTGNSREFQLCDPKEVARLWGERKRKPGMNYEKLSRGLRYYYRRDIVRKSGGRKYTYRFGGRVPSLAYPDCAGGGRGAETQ
The note with it: protein: recombinant; tags: N-terminal GST; dsDNA, one strand shown. Summed up: as §1

Assay [16] deals with T10, ELF3 (Homo sapiens, UniProt P78545 1-371).
T10 sequence: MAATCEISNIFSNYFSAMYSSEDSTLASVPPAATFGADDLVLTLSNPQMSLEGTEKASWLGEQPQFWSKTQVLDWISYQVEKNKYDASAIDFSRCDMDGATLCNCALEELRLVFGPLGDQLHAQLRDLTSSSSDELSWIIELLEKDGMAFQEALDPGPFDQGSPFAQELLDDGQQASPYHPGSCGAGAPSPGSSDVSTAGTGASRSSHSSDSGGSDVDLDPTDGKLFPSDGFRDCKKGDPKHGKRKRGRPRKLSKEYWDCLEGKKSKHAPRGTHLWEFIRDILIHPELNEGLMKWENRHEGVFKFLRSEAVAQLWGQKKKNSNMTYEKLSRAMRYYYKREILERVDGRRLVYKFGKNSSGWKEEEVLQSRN
The note with it: protein: recombinant; tags: N-terminal GST; dsDNA, one strand shown. The essentials: as §1

The target in assay [17] is CRX (Homo sapiens, UniProt O43186 1-299). The note with it: protein: recombinant; tags: N-terminal GST; dsDNA, one strand shown. The essentials:
as §1

In assay [18] the target is ETV1 (Homo sapiens, UniProt P50549 1-477). The note with it: protein: recombinant; tags: N-terminal GST; dsDNA, one strand shown. Summed up: as §1
Chain of ETV1 (P50549 whole entry): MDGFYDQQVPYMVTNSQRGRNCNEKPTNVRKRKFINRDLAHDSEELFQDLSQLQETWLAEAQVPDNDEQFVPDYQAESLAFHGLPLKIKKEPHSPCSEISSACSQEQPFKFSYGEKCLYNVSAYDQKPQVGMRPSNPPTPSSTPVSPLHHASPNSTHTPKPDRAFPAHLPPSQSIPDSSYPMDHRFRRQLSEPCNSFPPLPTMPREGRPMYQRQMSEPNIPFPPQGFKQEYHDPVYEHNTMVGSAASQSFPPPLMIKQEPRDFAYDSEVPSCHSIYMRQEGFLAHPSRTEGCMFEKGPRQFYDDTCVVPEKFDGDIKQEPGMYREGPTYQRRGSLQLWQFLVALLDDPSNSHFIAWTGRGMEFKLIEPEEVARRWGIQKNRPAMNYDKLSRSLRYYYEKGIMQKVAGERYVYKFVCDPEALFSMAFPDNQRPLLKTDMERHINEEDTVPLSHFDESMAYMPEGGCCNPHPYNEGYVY

Chain of ETV5 (P41161 whole entry): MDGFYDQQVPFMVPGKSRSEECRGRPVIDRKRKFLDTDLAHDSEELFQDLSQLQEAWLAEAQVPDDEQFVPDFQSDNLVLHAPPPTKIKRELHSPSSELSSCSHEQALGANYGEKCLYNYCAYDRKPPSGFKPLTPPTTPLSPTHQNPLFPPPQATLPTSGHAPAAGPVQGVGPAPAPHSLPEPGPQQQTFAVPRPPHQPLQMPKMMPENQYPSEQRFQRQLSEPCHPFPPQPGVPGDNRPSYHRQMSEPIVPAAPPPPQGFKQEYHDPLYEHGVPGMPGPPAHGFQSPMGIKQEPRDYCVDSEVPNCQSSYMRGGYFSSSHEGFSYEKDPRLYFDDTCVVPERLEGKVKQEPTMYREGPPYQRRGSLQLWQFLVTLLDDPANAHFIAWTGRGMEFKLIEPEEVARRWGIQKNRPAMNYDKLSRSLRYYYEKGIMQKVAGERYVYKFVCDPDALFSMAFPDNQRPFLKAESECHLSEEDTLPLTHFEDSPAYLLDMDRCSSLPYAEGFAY
Chain of ELF4 (Q99607 whole entry): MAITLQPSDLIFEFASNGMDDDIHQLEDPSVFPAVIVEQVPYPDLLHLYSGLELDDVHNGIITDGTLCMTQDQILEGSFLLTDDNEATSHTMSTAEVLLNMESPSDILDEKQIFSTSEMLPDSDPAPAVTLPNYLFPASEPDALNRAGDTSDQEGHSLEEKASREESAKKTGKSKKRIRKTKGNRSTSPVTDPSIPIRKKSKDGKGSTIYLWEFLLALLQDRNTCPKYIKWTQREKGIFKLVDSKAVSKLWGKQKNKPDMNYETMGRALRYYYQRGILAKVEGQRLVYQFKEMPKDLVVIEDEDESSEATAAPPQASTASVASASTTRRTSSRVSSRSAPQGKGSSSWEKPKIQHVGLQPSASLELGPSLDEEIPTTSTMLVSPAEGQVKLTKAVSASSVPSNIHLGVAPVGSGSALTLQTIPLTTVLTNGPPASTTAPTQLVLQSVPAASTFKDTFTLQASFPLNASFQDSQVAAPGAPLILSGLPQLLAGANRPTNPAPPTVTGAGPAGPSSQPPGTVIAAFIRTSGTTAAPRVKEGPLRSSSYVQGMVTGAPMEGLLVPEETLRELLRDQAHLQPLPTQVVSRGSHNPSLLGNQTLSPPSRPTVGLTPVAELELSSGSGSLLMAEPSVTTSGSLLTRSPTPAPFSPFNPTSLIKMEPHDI
Chain of SPIB (Q01892 whole entry): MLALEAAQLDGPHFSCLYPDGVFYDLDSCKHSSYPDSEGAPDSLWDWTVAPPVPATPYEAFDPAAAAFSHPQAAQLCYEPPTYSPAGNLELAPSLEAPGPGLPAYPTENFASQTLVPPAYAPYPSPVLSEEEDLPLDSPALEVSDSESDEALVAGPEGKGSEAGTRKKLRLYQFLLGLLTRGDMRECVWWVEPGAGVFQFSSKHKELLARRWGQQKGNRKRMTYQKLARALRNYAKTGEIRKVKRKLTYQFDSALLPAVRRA
Chain of ELF1 (P32519 whole entry): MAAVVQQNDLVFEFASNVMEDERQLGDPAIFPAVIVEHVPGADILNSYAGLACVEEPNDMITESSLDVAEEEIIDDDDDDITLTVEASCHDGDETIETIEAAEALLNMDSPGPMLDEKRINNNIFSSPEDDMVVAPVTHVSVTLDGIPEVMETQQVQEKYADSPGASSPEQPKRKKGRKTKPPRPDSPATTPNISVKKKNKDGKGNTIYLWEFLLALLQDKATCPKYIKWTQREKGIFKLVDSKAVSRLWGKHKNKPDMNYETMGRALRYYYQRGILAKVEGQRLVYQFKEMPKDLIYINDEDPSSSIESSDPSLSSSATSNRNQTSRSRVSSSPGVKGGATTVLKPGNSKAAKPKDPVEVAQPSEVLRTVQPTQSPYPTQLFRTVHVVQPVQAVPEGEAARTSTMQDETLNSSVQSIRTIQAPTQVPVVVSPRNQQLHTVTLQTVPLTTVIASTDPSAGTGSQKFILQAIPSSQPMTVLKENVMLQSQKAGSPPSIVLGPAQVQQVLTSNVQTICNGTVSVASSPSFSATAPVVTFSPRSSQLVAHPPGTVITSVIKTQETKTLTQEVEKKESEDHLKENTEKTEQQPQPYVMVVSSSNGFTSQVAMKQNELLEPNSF
Chain of CRX (O43186 whole entry): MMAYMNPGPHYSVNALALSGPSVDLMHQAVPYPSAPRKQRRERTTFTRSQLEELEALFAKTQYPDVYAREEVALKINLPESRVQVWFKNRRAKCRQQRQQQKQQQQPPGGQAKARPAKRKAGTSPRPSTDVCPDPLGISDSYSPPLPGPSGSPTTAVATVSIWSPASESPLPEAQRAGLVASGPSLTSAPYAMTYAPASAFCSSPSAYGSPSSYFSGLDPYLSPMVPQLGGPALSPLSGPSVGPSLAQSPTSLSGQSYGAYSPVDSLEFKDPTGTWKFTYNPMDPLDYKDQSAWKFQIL

Turning to TATCGC, the binding signal in assay [1] is 1.13 fold enrichment (6-mer frequency, TF over GST control); in [2], 1.16 fold enrichment (6-mer frequency, TF over GST control); in assay [3], 1.23 fold enrichment (6-mer frequency, TF over GST control); in [4], 1.15 fold enrichment (6-mer frequency, TF over GST control); in assay [5], 1.16 fold enrichment (6-mer frequency, TF over GST control); in assay [6], 1.28 fold enrichment (6-mer frequency, TF over GST control). Also, the binding signal in assay [7] was 1.08 fold enrichment (6-mer frequency, TF over GST control); in assay [8], 1.16 fold enrichment (6-mer frequency, TF over GST control); in [9], 1.17 fold enrichment (6-mer frequency, TF over GST control); in assay [10], 1.13 fold enrichment (6-mer frequency, TF over GST control); in assay [11] it was 1.22 fold enrichment (6-mer frequency, TF over GST control); in [12], 1.21 fold enrichment (6-mer frequency, TF over GST control). Further, the binding signal in assay [13] is 1.23 fold enrichment (6-mer frequency, TF over GST control); in [14], 1.3 fold enrichment (6-mer frequency, TF over GST control); in assay [15] it was 1.07 fold enrichment (6-mer frequency, TF over GST control); in assay [16], 1.1 fold enrichment (6-mer frequency, TF over GST control); in assay [17], 1.41 fold enrichment (6-mer frequency, TF over GST control); in [18], 1.22 fold enrichment (6-mer frequency, TF over GST control).

Source of the values: article PMC7862700, “An all-to-all approach to the identification of sequence-specific readers for epigenetic DNA modifications on cytosine”.
